Laboratory results reported in the supplement of paper PMC10849652.
Of roughly 7,900 targets only a part is listed; those with a hit were picked by preference. About 0.6% of all pairs of compound and target were hits. A number with no mark means an inactive call.

What follows are targets tested with CN1CCC(CNc2ccc3ncc(-c4cccc(OC(F)(F)F)c4)n3n2)CC1 (assay: log2 fold change, soluble protein after heating vs DMSO (PISA); higher = thermal stabilisation; K562 cells, 10 uM, 30 min; active = over 0.2 and 3.5 SD of the protein, either way, in both replicates (recomputed)).
Outline: (§1)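 K562 cells at 2×10^6 cells/mL were exposed to 10 μM compound for 30 min, then aliquots were heated for 3 min across 48°C-58°C, pooled, and extracted in PBS containing 0.5% NP-40 at 4°C. The supernatant after 21,000xg for 90 min was taken as soluble protein and measured by TMTpro 16plex LC-MS/MS with channel sums equalised. Thermal stability is reported relative to control samples, with values from duplicates. Fold changes are given on a log2 scale.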

Sequence of UniProt Q9Y6I9 (Q9Y6I9 whole entry, looked up): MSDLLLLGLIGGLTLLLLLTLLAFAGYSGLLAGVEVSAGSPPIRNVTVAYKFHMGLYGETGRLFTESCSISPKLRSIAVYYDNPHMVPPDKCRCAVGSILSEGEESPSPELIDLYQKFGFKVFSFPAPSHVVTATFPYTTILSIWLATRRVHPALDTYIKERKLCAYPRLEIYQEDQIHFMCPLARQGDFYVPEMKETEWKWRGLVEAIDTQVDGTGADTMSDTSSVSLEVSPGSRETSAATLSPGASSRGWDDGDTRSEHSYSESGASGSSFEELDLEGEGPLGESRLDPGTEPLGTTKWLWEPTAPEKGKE
Sequence of UniProt Q9Y5X3 (Q9Y5X3 whole entry, looked up): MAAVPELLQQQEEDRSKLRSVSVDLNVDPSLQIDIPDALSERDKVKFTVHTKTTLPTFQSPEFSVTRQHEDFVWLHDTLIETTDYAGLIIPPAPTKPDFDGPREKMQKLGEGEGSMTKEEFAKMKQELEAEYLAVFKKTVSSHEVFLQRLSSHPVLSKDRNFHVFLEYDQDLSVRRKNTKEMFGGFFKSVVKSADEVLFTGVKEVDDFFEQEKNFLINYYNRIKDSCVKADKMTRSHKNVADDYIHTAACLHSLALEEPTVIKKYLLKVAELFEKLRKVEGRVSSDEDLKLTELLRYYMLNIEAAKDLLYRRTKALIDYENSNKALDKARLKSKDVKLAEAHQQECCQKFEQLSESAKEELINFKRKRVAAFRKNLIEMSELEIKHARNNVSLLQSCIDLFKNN
Sequence of UniProt Q9BW92 (Q9BW92 whole entry, looked up): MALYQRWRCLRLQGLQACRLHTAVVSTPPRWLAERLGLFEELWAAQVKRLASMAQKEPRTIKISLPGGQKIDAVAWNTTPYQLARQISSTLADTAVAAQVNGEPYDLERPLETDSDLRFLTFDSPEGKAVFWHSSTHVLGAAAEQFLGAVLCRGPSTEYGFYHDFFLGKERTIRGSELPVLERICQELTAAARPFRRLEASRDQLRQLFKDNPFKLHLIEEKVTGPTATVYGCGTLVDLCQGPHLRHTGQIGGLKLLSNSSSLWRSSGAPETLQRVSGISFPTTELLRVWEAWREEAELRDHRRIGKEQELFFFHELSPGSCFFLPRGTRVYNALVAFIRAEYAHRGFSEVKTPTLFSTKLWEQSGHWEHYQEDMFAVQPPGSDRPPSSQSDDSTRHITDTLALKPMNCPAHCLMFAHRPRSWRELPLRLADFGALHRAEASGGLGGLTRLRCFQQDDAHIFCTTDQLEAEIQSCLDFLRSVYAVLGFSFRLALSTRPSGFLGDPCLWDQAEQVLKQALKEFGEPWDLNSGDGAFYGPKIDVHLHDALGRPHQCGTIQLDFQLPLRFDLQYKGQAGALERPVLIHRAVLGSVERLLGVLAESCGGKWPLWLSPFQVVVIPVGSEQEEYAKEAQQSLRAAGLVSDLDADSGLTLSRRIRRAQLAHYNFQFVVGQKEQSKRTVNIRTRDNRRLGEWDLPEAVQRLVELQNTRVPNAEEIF
Sequence of UniProt Q13242 (Q13242 whole entry, looked up): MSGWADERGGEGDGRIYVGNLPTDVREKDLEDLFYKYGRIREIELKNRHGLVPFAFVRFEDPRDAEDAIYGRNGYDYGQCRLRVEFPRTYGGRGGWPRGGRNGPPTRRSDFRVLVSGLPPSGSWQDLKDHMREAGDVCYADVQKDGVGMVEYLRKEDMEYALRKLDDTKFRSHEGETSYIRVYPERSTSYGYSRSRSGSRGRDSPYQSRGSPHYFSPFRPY
Sequence of UniProt Q9P289 (Q9P289 whole entry, looked up): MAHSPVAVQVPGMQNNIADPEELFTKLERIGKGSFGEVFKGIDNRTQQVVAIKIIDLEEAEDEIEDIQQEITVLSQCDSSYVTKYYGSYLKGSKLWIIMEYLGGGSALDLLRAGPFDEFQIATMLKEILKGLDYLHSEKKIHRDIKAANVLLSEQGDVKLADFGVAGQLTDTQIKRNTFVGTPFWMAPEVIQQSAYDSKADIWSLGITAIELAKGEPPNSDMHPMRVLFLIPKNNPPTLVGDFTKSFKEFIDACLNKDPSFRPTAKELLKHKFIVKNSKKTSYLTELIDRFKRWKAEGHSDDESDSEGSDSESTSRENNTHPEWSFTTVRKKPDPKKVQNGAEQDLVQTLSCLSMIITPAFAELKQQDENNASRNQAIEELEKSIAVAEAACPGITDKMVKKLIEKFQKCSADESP
Sequence of UniProt O95772 (O95772 whole entry, looked up): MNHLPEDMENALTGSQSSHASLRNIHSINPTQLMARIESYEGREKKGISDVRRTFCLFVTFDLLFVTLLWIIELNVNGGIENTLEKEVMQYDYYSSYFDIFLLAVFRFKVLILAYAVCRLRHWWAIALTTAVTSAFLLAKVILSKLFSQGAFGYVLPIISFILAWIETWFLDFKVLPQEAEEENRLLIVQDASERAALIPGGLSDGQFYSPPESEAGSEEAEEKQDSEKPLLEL
Sequence of UniProt Q8N5G0 (Q8N5G0 whole entry, looked up): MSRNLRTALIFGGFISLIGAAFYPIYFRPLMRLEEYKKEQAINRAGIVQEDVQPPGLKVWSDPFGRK
Sequence of UniProt Q9NRS6 (Q9NRS6 whole entry, looked up): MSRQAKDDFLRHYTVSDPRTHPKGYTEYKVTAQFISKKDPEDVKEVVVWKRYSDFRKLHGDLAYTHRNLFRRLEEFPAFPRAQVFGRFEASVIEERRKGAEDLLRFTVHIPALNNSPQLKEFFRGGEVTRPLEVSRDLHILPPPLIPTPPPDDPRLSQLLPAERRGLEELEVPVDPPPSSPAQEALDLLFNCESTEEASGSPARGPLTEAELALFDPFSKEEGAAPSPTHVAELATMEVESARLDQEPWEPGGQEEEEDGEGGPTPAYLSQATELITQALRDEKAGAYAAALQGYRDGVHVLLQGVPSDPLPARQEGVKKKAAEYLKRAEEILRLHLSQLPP
Sequence of UniProt Q9BWG4 (Q9BWG4 whole entry, looked up): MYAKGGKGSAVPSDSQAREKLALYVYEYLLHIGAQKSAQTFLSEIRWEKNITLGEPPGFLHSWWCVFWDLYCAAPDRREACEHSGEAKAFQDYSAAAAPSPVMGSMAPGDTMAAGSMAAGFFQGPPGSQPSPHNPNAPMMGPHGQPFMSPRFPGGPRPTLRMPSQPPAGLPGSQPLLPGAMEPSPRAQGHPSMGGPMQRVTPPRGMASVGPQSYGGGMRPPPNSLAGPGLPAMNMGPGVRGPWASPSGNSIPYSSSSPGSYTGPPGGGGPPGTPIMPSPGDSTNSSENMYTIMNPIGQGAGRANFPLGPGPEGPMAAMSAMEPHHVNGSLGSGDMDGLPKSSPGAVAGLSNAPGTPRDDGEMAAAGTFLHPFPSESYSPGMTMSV
Sequence of UniProt Q9UHD2 (Q9UHD2 whole entry, looked up): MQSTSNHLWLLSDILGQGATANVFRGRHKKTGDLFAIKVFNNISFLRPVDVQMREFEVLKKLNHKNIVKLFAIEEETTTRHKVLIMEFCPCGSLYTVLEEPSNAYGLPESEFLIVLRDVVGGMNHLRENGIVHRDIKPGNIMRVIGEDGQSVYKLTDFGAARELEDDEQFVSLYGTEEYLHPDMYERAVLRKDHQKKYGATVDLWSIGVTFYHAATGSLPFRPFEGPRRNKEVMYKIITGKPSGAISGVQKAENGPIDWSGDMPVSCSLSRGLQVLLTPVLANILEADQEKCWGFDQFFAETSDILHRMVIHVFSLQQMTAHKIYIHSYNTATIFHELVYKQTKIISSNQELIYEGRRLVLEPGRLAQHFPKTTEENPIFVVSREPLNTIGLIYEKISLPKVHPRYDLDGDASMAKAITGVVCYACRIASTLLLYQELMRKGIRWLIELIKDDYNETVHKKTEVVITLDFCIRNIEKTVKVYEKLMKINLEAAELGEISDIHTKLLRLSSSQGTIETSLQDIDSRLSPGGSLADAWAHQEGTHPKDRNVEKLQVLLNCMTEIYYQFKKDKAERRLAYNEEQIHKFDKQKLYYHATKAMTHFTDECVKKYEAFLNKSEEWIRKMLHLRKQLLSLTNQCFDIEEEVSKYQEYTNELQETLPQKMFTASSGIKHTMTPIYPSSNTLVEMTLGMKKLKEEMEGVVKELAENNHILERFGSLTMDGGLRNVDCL
Sequence of UniProt Q969G3 (Q969G3 whole entry, looked up): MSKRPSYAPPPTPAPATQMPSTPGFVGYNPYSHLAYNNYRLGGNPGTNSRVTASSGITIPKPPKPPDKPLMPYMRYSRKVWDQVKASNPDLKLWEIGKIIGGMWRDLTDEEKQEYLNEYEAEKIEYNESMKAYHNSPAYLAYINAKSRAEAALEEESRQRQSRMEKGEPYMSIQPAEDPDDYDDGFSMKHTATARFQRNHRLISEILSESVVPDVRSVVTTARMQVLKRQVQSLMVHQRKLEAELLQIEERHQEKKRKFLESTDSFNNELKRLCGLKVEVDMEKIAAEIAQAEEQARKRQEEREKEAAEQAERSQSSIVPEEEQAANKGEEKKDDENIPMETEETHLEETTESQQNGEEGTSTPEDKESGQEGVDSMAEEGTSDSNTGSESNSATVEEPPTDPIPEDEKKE
Sequence of UniProt Q8N1S5 (Q8N1S5 whole entry, looked up): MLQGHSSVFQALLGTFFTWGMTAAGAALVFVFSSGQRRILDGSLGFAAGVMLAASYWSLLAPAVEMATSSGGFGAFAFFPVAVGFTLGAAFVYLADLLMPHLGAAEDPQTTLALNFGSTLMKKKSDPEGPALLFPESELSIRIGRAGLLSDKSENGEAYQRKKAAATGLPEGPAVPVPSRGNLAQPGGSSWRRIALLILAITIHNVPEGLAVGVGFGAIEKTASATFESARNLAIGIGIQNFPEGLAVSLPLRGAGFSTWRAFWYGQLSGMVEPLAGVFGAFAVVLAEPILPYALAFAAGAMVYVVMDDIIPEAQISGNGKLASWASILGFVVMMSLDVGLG
Sequence of UniProt Q15005 (Q15005 whole entry, looked up): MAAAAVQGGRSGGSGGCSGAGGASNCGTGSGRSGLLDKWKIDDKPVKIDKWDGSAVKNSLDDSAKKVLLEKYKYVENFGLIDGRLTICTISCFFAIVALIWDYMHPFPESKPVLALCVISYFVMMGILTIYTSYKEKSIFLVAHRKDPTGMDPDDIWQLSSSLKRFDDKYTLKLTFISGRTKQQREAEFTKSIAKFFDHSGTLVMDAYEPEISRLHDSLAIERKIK

Row | Target | log2 fold change
1 | SYNE2 isoform 2 (UniProt Q8WXH0) | -0.025
2 | TBK1 (UniProt Q9UHD2) | -0.152
3 | SLC38A7 (UniProt Q9NVC3) | -0.589
4 | TENT5C (UniProt Q5VWP2) | -0.082
5 | SRXN1 (UniProt Q9BYN0) | -0.199
6 | SMARCE1 (UniProt Q969G3) | -0.045
7 | SRC isoform 2 (UniProt P12931) | -0.149
8 | SRFBP1 (UniProt Q8NEF9) | 0.277
9 | SLC39A11 (UniProt Q8N1S5) | 0.15
10 | TBC1D15 isoform 3 (UniProt Q8TC07) | -0.241 (active)
11 | SNX15 (UniProt Q9NRS6) | 0.039
12 | SPPL2B (UniProt Q8TCT7) | -0.228
13 | SMIM20 isoform 2 (UniProt Q8N5G0) | 0.002
14 | SRSF9 (UniProt Q13242) | 0.364
15 | TBC1D20 isoform 3 (UniProt Q96BZ9) | 0.046
16 | TEX264 (UniProt Q9Y6I9) | 0.262
17 | SPCS2 (UniProt Q15005) | 0.005
18 | TJP1 (UniProt Q07157) | -0.071
19 | TACC2 (UniProt O95359) | -0.044
20 | SSBP4 (UniProt Q9BWG4) | 0.036
21 | SNRPB2 (UniProt P08579) | 0.098
22 | STK26 (UniProt Q9P289) | -0.191
23 | SP100 isoform 4 (UniProt P23497) | -0.064
24 | STARD3NL (UniProt O95772) | -0.371 (active)
25 | SNX5 (UniProt Q9Y5X3) | -0.289 (active)
26 | TARS2 (UniProt Q9BW92) | -0.069
27 | SPTBN1 (UniProt Q01082) | 0.048
28 | TAOK2 (UniProt Q9UL54) | 0.01
29 | SUN1 isoform 9 (UniProt O94901) | -0.111
30 | SRCAP (UniProt Q6ZRS2) | -0.006

Each target was assayed with CN1CCN(CCOc2cc(OC3CCOCC3)c3c(Nc4c(Cl)ccc5c4OCO5)ncnc3c2)CC1 [saracatinib] in the same assay as above.
Outline: as §1

Row | Target | log2 fold change
31 | SYNE2 isoform 2 (UniProt Q8WXH0) | -0.121
32 | TBK1 (UniProt Q9UHD2) | -0.026
33 | TANGO6 (UniProt Q9C0B7) | -0.09
34 | TENT5C (UniProt Q5VWP2) | -0.127
35 | SLC29A3 (UniProt Q9BZD2) | 0.089
36 | SMARCE1 (UniProt Q969G3) | -0.036
37 | SRFBP1 (UniProt Q8NEF9) | 0.038
38 | SLC39A11 (UniProt Q8N1S5) | 0.098
39 | TBC1D15 isoform 3 (UniProt Q8TC07) | -0.01
40 | TM7SF3 (UniProt Q9NS93) | 0.072
41 | SNX15 (UniProt Q9NRS6) | -0.039
42 | SPPL2B (UniProt Q8TCT7) | -0.009
43 | SMIM20 isoform 2 (UniProt Q8N5G0) | 0
44 | SRSF9 (UniProt Q13242) | 0.022
45 | SLC35F6 (UniProt Q8N357) | 0.182
46 | TEX264 (UniProt Q9Y6I9) | -0.041
47 | SPCS2 (UniProt Q15005) | -0.029

Row | Target | log2 fold change
48 | TJP1 (UniProt Q07157) | -0.049
49 | TACC2 (UniProt O95359) | -0.003
50 | SSBP4 (UniProt Q9BWG4) | 0.409 (active)
51 | SNRPB2 (UniProt P08579) | 0.079
52 | STK26 (UniProt Q9P289) | -0.027
53 | SP100 isoform 4 (UniProt P23497) | 0.058
54 | STARD3NL (UniProt O95772) | 0.103
55 | SNX5 (UniProt Q9Y5X3) | 0
56 | TMBIM6 isoform 2 (UniProt P55061) | 0.08
57 | TARS2 (UniProt Q9BW92) | -0.004
58 | SPTBN1 (UniProt Q01082) | -0.019
59 | SLC35A1 (UniProt P78382) | 0.038
60 | SLC38A2 (UniProt Q96QD8) | -0.007
61 | SUN1 isoform 9 (UniProt O94901) | -0.023
62 | SRCAP (UniProt Q6ZRS2) | 0.032
63 | TBP (UniProt P20226) | 0.316
